PubChem BioAssay (NCATS)
Records with an inconclusive call do not appear. A call without a number means that no potency is given here. Unmarked numbers belong to inactive results. Calls of active or inactive are those of the source. Calls come from the whole dose curve; as a rule, active = well fitted curve in the direction sought with a large enough effect; inconclusive = small, poorly fitted or top-dose-only effect, or another doubt; inactive = no such curve, though single readings can be large; an effect the other way counts as inactive or inconclusive. Bridge positions count the residues as written; N and C are the ends. Square brackets hold non-standard residues; d marks the D form. Side chains are listed from the residue outwards. Peptide text beside a SMILES is read from it. * marks the point of attachment. Phg(4-OMe) = COc1ccc([C@H](N)C(=O)O)cc1; d(aIle) = CC[C@H](C)[C@@H](N)C(=O)O; d(aThr) = C[C@@H](O)[C@@H](N)C(=O)O; NMeF = CN[C@@H](Cc1ccccc1)C(=O)O; Isobutyryl = CC(C)C(=O)*

test: HPAF-II 18hr Apoptosis Induction qHTS against the NCATS CANVASS Library (AID 1347360); settings: HPAF-II caspase-3/7 luminescence; series mostly up to 46.1 µM
Procedure, shortened: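 HPAF-II cells (500/well, DMEM + 10% FBS) were exposed to compounds for 18 hours at 37 degrees C. Caspase-3/7 activity was then read by Caspase-Glo 3/7 luminescence after 15 min at room temperature.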

SMILES	Potency
C=CC(CCCCC)C1C(=O)NC(=O)C1C(=O)C1C2C(C)CC(C(=O)O)CC2CC1(O)C(=O)/C=C/C (centres undefined)	inactive
C[C@]12CCC[C@](C)(C(=O)O)[C@@H]1CC[C@@]1(C)c3cocc3CC[C@H]21	inactive
COc1c(O)cc2c(c1O)C(=O)c1c(coc1C)C2=O	inactive
CC(C)C[C@@H]1c2c(O)c(C=O)c(O)c(C=O)c2O[C@]2(C)C=C[C@@H](C(C)C)C[C@H]12	inactive
COc1cc2c(c(O)c1O)C(=O)c1c(coc1C)C2=O	inactive
CO[C@H]1[C@@H](OC(=O)/C(C)=C\[C@@H]2O[C@@H]2[C@H]2O[C@H]2C)[C@H](O)[C@H](OCC23C[C@@H]4[C@H](C)CC[C@H]4C4(C=O)CC2C=C(C(C)C)C34C(=O)O)O[C@@H]1C (some centres undefined)	inactive
C/C=C/C1C=CC2CC(C)CC(C)C2C1C(=O)CC(=O)NC(CO)C/C=C/CCCCC (centres undefined)	inactive
CC[C@H]1[C@H](C)[C@H](c2cc(OC)c(OC)cc2OC)[C@@H](C)[C@H](c2cc(OC)c(OC)cc2OC)[C@@]12C=C(OC)C(=O)C=C2OC	inactive

test: HEK293 12hr Apoptosis Induction qHTS against the NCATS CANVASS Library (AID 1347361); settings: HEK293 caspase-3/7 Caspase-Glo luminescence; series mostly up to 46.1 µM
Procedure, shortened: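 Read-out: Caspase-Glo 3/7 luminescence (DEVD substrate), 15 min RT. Preceded by 12 h compound exposure of HEK293, 500 cells/well, 11-pt qHTS titration; doxorubicin titration as control.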

SMILES	outcome	caspase activation
Cc1occ2c1C(=O)c1c(cc(O)c(O)c1O)C2=O	inactive	
O=C1CC2OCC=C3CN4C5CC3C2[C@@H]2N1c1ccccc1[C@]52C[C@@H]4C1=C[C@H]2C3CC4N(CC[C@@]45c4ccccc4N(C1=O)[C@@H]25)C/C3=C/CO (some centres undefined)	inactive	
CCC(=O)CCCCC[C@@H]1NC(=O)[C@H]2CCCCN2C(=O)[C@H](C(C)C)NC(=O)[C@H](Cc2cn(OC)c3ccccc23)NC1=O	inactive	
C/C(=C\[C@H](C)C(=O)CCCC1CC(=O)NC(=O)C1)[C@@H]1OC(=O)/C=C/CC/C=C/[C@H](O)[C@@H](O)[C@@H]1C	inactive	
C/C=C(/C)c1c(Cl)c(O)c(C)c2c1Oc1c(Cl)c(O)c(Cl)c(C)c1C(=O)O2	inactive	
C=C[C@@]1(C)CC[C@@H]([C@H](C)C(=O)/C=C/C(C)(C)O)O1	inactive	
C=CC(CCCCC)C1C(=O)NC(=O)C1C(=O)C1C(/C=C/C)C=CC2CC(C(=O)O)CC(C)C21 (centres undefined)	inactive	
C=C1CC[C@@H](O[C@H]2C[C@@](O)([C@H](C)NC(=O)c3[nH]c(C)c(Cl)c3Cl)[C@H](O)[C@@H](C)O2)[C@@H]2C=C[C@H](C)C(/C(O)=C3/C(=O)[C@H](C(C)C)N([C@@H]4O[C@H](C)[C@H](OC(N)=O)[C@H](OC(C)=O)[C@@H]4OC)C3=O)[C@@H]12 (some centres undefined)	inactive	
COc1ccc([C@@H]2CC(=O)c3c(cc(O)c(C/C=C(\C)CCC=C(C)C)c3O)O2)cc1		1.23% [at 9.19 µM]
O=c1cc(-c2ccc(O)c(O)c2)oc2cc(O[C@@H]3O[C@H](CO)[C@@H](O)[C@H](O)[C@H]3O)cc(O)c12	inactive	
CC[C@H](C)[C@H]1NC(=O)[C@@H](NC(=O)C(C)C)[C@@H](C)OC(=O)[C@H](COC(=O)CNC(C)=O)NC(=O)[C@@H]([C@@H](C)O)NC(=O)[C@H](Cc2ccccc2)N(C)C(=O)[C@H](c2ccc(OC)cc2)NC1=O (Isobutyryl-T[d(aIle)][Phg(4-OMe)][NMeF][d(aThr)]S([Gly-Ac]); ester 1-C)	inactive	
C[n+]1cc2cc(C(N)=O)[nH]c3c(=N)c(Cl)c(N)c1c23	inactive	
C/C1=C/[C@@H](C)[C@H](O)[C@@H](O)/C=C/CC/C=C/C(=O)O[C@@H]1[C@H](C)C(=O)CCCC1CC(=O)NC(=O)C1	inactive	
CC(=O)Oc1cc2c(c(OC(C)=O)c1C1CCc3cc(Cl)c(Cl)n31)C(=O)n1c-2cc(Cl)c1Cl (centres undefined)	inactive	
COc1ccc2[nH]c3c(c2c1)CCN1C[C@H]2C[C@@H](OC(=O)c4cc(OC)c(OC)c(OC)c4)[C@H](OC)[C@@H](OC)[C@H]2C[C@H]31	inactive	
O[C@H]1c2ccccc2-c2c3c(cc4c2[C@@H]1NCC4)OCO3	inactive	
CC(C)=CC[C@H]1C[C@@]2(CC=C(C)C)C(=O)[C@](CC=C(C)C)(C(=O)C(C(=O)c3ccccc3)=C2O)C1(C)C	inactive	
C[C@]12CC[C@]3(C1)[C@H](CC2=O)C[C@@H](OC(=O)c1ccccc1)[C@H]1[C@](C)(C(=O)O)CCC[C@@]13C	inactive	

SMILES	outcome	caspase activation
CC(=O)O[C@H]1c2ccccc2-c2c3c(cc4c2[C@@H]1N(C(C)=O)CC4)OCO3	inactive	
C=C[C@](Cl)(CBr)CCC=C(C)C	inactive	
C=C1CC[C@@H](Br)C(C)(C)[C@]12CC=C(C)C(=O)C2	inactive	
COc1cc2c(cc1OC)[C@@H](c1ccc3c(c1)OCO3)C(C)C(C)C2=O (some centres undefined)	inactive	
C[C@H]1C=C[C@H]2CCCC[C@@H]2[C@H]1C(=O)[C@H]1CC2=C(C(=O)O)CCN2C1=O	inactive	
C/C(=C\[C@H](C)C(=O)/C=C/CC1CC(=O)NC(=O)C1)[C@@H]1OC(=O)/C=C/CC/C=C/C[C@@H](O)[C@@H]1C	inactive	
CC(C)[C@]12CC[C@@]3(C)[C@H](C)CC[C@H](O)[C@@]3(CC1)c1cc3c(cc12)[nH]c1ccccc13	inactive	
CC(C)=CCC[C@]12c3cc4c(cc3CC[C@@]1(C)[C@H](C)CC[C@@H]2O)[nH]c1ccccc14	inactive	
Oc1ccc(C2Oc3cc(O)c4c(c3[C@@H]2c2cc(O)cc(O)c2)[C@H]2C(c3ccc(O)cc3)c3c(O)cc5c(c3[C@H]2C4c2ccc(O)cc2)[C@H](c2cc(O)cc(O)c2)C(c2ccc(O)cc2)O5)cc1 (some centres undefined)	inactive	
COc1cc(O)c(C(=O)[C@@H]2[C@H](CC=C(C)C)C(C)=CC[C@H]2c2ccccc2)c(O)c1	inactive	
C=C(C)CC[C@H](Cc1c(O)cc(O)c2c1O[C@H](c1ccc(O)cc1)CC2=O)C(=C)C	inactive	
C=CC(CCCCC)C1C(=O)NC(=O)C1C(=O)C1C2C(C)CC(C(=O)O)CC2CC1(O)C(=O)/C=C/C (centres undefined)	inactive	
C[C@]12CCC[C@](C)(C(=O)O)[C@@H]1CC[C@@]1(C)c3cocc3CC[C@H]21	inactive	
COc1c(O)cc2c(c1O)C(=O)c1c(coc1C)C2=O	inactive	
CC(C)C[C@@H]1c2c(O)c(C=O)c(O)c(C=O)c2O[C@]2(C)C=C[C@@H](C(C)C)C[C@H]12	inactive	
COc1cc2c(c(O)c1O)C(=O)c1c(coc1C)C2=O	inactive	
CO[C@H]1[C@@H](OC(=O)/C(C)=C\[C@@H]2O[C@@H]2[C@H]2O[C@H]2C)[C@H](O)[C@H](OCC23C[C@@H]4[C@H](C)CC[C@H]4C4(C=O)CC2C=C(C(C)C)C34C(=O)O)O[C@@H]1C (some centres undefined)	inactive	
C/C=C/C1C=CC2CC(C)CC(C)C2C1C(=O)CC(=O)NC(CO)C/C=C/CCCCC (centres undefined)	inactive	
